From PubChem
Compounds with a hit are over-represented: about 19% of the library has one in this group of screens.
SW480 rerep = induces DNA re-replication in SW480 colon adenocarcinoma cells. AID 624297. 340,000 compounds, 1.8% hits. Potency, µM (top dose mostly 46.1 µM), without a hit: at the top dose re-replication activation, hits mostly activators. SW480 DNA re-replication, Hoechst DNA content imaging, 48 h; note: potency is the fitted concentration of half-maximal effect; % of control where 0% means no effect; nearly all actives have a fitted effect of over 55% in size
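Quantitative HTS format with DMSO vehicle controls; 48 hr drug incubation at 37 C, then 40 min Hoechst staining and scanning imager measurement at 405 nm excitation.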
BCR signal inh = blocks chronic active B-cell receptor signaling | ABC-DLBCL IkBa-CBG/CBR reporter, luminescence ratio, 4 h | Potency, µM (top dose mostly 46.1 µM), without a hit: at the highest dose activity change, negative = inhibition, usual class: inhibitors | 340,000 compounds, 0.05% hits | AID 493014; active = well fitted inhibition curve with a large enough effect in the signal ratio, with a control signal flat, not every such curve was filed as active; inconclusive = small, poorly fitted or top-dose-only effect, or effect the other way, or a change in a side signal; the % refers to the signal ratio;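 note: potency is the fitted concentration of half-maximal effect; plate controls were basal doxycycline-induced cells for no effect and cells given 10 µM MG132 for full effect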
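TMD8 human ABC-DLBCL cells with doxycycline-inducible IκBα–green luciferase fusion and unfused red luciferase, in 0.5% FBS medium; compounds up to 46 uM, 4 h at 37C. Green/red luminescence ratio, filter-overlap corrected, fitted to concentration-response curves.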
IL1B secr inh = inflammasome signaling inhibition, IL-1 beta readout; THP-1 LPS/ATP IL-1B secretion, AlphaLISA, 16 h; stronger effect = lower value; 360,000 compounds, 4.7% hits; activity change, % at 57.5 µM; in the data active = activity change below about -50%; inconclusive = mostly about -30% to -49%; note: % is set by controls: 0 for no effect and ±100 for the full control effect
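THP-1 cells pretreated 1 hr with compounds (up to 57.5 uM final), then stimulated with LPS (250 ng/mL final) plus ATP (1.25 mM final); secreted IL-1B measured by AlphaLISA after 16 hr, decreased signal indicating inhibition.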
TDP1 cell noCPT = qHTS for Inhibitors of human tyrosyl-DNA phosphodiesterase 1 (TDP1): qHTS in cells in absence of CPT; DT40 Tdp1-/- hTDP1 cells, no CPT, ATP luminescence, 48 h; Potency, µM (highest dose often 46.2 µM), inactives show at the highest dose activity change, negative = growth inhibition, actives largely listed as inhibitors; 420,000 compounds, 15% hits; AID 686978, 2013; note: potency is the fitted concentration of half-maximal effect; % is set by controls: 0 for no effect and ±100 for the full control effect; nearly all actives have a fitted effect of over 55% in size
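Luminescent ATP content (CellTiter-Glo) served as the growth readout. Knockout chicken DT40 cells expressing human TDP1 were exposed to compounds without camptothecin for a minimum 48 hr at 37 °C.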
MCF10A rerep = DNA re-replication induction in MCF 10a cells; AID 624296; 350,000 compounds, 2.9% hits; MCF 10A DNA re-replication, Hoechst nuclear intensity, 48 h; Potency, µM (series often up to 46.1 µM), for the others: at the top dose activity, positive = re-replication, hits mostly activators; note: potency is the fitted concentration of half-maximal effect; % of control where 0% means no effect; nearly all actives have a fitted effect of over 50% in size
DT40 TDP1 CPT = growth inhibition of DT40 Tdp1-/-;hTDP1 cells with camptothecin (screen for TDP1 inhibitors); Potency, µM (top dose mostly 46.2 µM), inactives show at the highest dose activity change, negative = growth inhibition, actives largely listed as inhibitors; AID 686979; chicken DT40 Tdp1-/-;hTDP1 cells + 20 nM CPT, ATP luminescence, 48 h; 420,000 compounds, 12% hits; note: potency is the fitted concentration of half-maximal effect; % is set by controls: 0 for no effect and ±100 for the full control effect; nearly all actives have a fitted effect of over 55% in size
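Cell growth measured by CellTiter-Glo luminescence after a minimum 48 h, 37 C compound exposure with 20 nM CPT in Tdp1-knockout DT40 cells stably expressing hTDP1, seeded 400/well; qHTS titration format.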
An asterisk follows results filed as active; u = inconclusive; x = not tested or not shown; ! = not confirmed by another sample; [ ] = dose if it differs, or a comment. Unless noted, calls come from the whole dose curve; as a rule, active = well fitted curve in the direction sought with a large enough effect; inconclusive = small, poorly fitted or top-dose-only effect, or another doubt; inactive = no such curve, though single readings can be large; an effect the other way counts as inactive or inconclusive.

SMILES | SW480 rerep | BCR signal inh | IL1B secr inh | TDP1 cell noCPT | MCF10A rerep | DT40 TDP1 CPT
COc1cc(NC(=O)C2CCCN(S(=O)(=O)c3cccc4nsnc34)C2)cc(OC)c1 (centres undefined) | -10.9%[9.22 µM] | -11.8% | -3.9 | 20.6µM* | 4.5% | u
Cc1ccc(NC(=O)c2cc(S(=O)(=O)N3CCc4ccccc43)ccc2F)cc1Cl | x | u | x | 5.8µM* | x | 4.11µM*
Cc1c(C(=O)N2CCN(Cc3ccc4c(c3)OCO4)CC2)sc2ncnc(N3CCN(c4ccccc4)CC3)c12 | -5.5% | u | -2.9 | 4.61µM* | 2.9% | u
CCOC(=O)C1(Cc2ccccc2)CCCN(C(=O)c2ccc(-n3ccnc3)cc2)C1 (centres undefined) | -11.3% | 8.9% | -9.5 | u | 0.9% | u
CC1CCc2cc(F)ccc2N1C(=O)CSc1nnc2c3ccccc3n(C)c2n1 (centres undefined) | -0.9% | -0.2% | -14.1 | 20.6µM* | 1.6% | 18.4µM*
CCNc1nc(OC)nc(SCC(=O)Nc2ccccc2)n1 | 8.0% | -4.8% | 25.8 | u | 6.6% | u
COc1cccc(-c2ccc(NC(=O)C3CCCN(Cc4cnc(C)n4C)C3)cc2)c1 (centres undefined) | -1.7% | u | -15.6 | u | u | u
C=CCn1c(=O)[nH]c2cc(C(=O)N3CC=C(c4ccccc4)CC3)ccc2c1=O | 21.9% | u | -13.2 | 25.9µM* | u | u
COc1cccc(/C=C/C(=O)NNC(=O)c2ccncc2)c1OC | 2.4% | 8.7% | -15.9 | -3.9% | -4.4% | 1.8%
COc1ccc(NC(=O)CN2CCN(C3c4ccccc4-c4ccccc43)CC2)c(OC)c1 | 19.4% | -11.9% | 8.9 | 25.9µM* | 8.2µM* | u
COc1ccc(N/C=C(\C#N)S(=O)(=O)c2ccc(Cl)cc2)c(OC)c1 | -35.2% | -1.9% | 5.5 | -22.1% | -2.1% | -8.7%
COc1cccc2ccc(CC(O)(c3ccccc3)c3ccccc3)nc12 | x | x | 30.1 | 25.9µM* | x | u
COc1ccc(CNC(=O)C(CCSC)NS(=O)(=O)c2ccc3c(c2)oc(=O)n3C)cc1 (centres undefined) | x | -3.1% | x | -11.6% | x | -15.9%
COc1cc(CCCN2CCNC[C@H]2Cc2ccc(O)cc2)cc(OC)c1OC | 0.1% | -7.8% | 3.8 | -10.0% | -0.8% | -2.0%
OCCN1CCN(c2cc(-c3ccc4ccccc4c3)nc3ccnn23)CC1 | x | x | -8.6 | u | x | 18.4µM*
O=S(=O)(NCc1cccc(C(F)(F)F)c1)NCc1ccccc1F | -17.7% | 1.3% | 16.2 | -16.6% | -10.6% | -27.9%
COc1ccc(OC)c(S(=O)(=O)N2CCN3CCCC3C2)c1 (centres undefined) | u | 5.7% | -5.5 | -3.1% | 6.2% | -11.4%
COc1ccc(NC(=S)N2CCCN(Cc3cc(C)ccc3C)C2)cc1 | 1.8% | -3.2% | u | u | 15.3% | u
O=[N+]([O-])/C(C(Cl)=C(Cl)Cl)=C(/NC1CC1)Sc1ccccc1 | -2.1% | u | u | 23.1µM* | 17.6% | u
COCCNc1nc(-c2ccc(Cl)cc2C)c2sccc2n1 | x | x | -14.4 | u | x | u
COc1ccccc1NC(=O)CN1CCN(c2ccc(Cl)cc2)CC1 | -9.0% | 13.0% | 22.4 | 16.4µM* | -5.0% | 20.6µM*
C/C(=N\NC(=O)CSCc1ccc([N+](=O)[O-])cc1)c1ccccc1O | u | -0.4% | 24.2 | 3.66µM* | 0.2% | 5.17µM*
Cc1ccc(C(=O)Nc2nnc(C)s2)cc1 | u | 24.6% | 0.0 | 1.8% | -13.1% | -3.5%
O=C(NCC(c1ccc2c(c1)OCO2)N1CCOCC1)c1ccc(F)cc1 (centres undefined) | x | x | x | -27.9% | x | -27.9%
COc1ccc(S(=O)(=O)NCC2CC3C=CC2C3)cc1OC (centres undefined) | -0.1% | -1.9% | -11.8 | u | -1.9% | -5.3%
SMILES | SW480 rerep | BCR signal inh | IL1B secr inh | TDP1 cell noCPT | MCF10A rerep | DT40 TDP1 CPT
COc1ccc(C)cc1NC(=O)CSc1ncc2c(n1)-c1ccc(Cl)cc1N(Cc1ccccc1)S2(=O)=O | x | x | x | u | x | 9.2µM*
Cc1oc2ncn(CC(C)C)c(=O)c2c1C(=O)N(CCN(C)C)Cc1ccccc1 | x | x | x | -8.6% | x | -22.5%
Nc1cccc2cccc([N+](=O)[O-])c12 | 0.6% | x | 5.6 | -28.5% | 13.6% | -17.8%
CCC(Sc1nc2ccccc2c2nc(CCn3c(C)nc4ccccc43)nn12)C(=O)Nc1ccc(F)cc1 (centres undefined) | x | 0.2% | x | 2.31µM* | x | u
COC(=O)[C@]12CCCCC=C1N(CCC1=CCCCC1)C(=O)[C@H](CC(=O)N1CCN(C(=O)C3CC3)CC1)C2 | x | x | -4.2 | 16.4µM* | x | u
O=C(Nc1ccc(S(=O)(=O)N2CCOCC2)cc1)c1ccc(S(=O)(=O)N2CCOCC2)cc1 | -19.5% | -9.5% | 22.5 | -4.4% | -0.7% | -5.1%
Cc1nc2ccccc2n1CCc1nc2c3ccccc3nc(SCC(=O)Nc3ccc(C(C)C)cc3)n2n1 | x | u | x | 9.2µM* | x | 11.6µM*
CCCCN1C(=O)C(CC(=O)NCC2CCCCC2)CC(C(=O)N2CCOCC2)=C1C (centres undefined) | x | x | 14.7 | -26.2% | x | -11.9%
COc1cc(/C=N\NC(=O)c2ccc(-c3ccccc3)cc2)cc(OC)c1OC(C)=O | u | u | -50.0* | -25.3% | u | u
COc1cccc(C(=O)NC(=S)Nc2ccc3c4c(cccc24)CC3)c1 | -2.1% | u | -11.1 | u | 4.7% | u
C/C(=N\NC(=O)C(C)Sc1ccccc1)C(C)(C)C (centres undefined) | 16.9% | -11.3% | 8.2 | -0.6% | -7.3% | -6.1%
Clc1ccc(-n2c(SC/C=C/c3ccccc3)nnc2-c2cccnc2)cc1 | -1.6% | 17.8% | u | u | -3.9% | 23.1µM*
COc1ccccc1N1CCN(C(=O)c2ccc(S(=O)(=O)N3CCCCCC3)cc2)CC1 | 2.0% | u | -9.2 | u | u | u
COc1ccc(CCNC(=O)c2ccc(CS(=O)(=O)c3ccc(Cl)cc3)o2)cc1OC | u | 3.2% | u | 16.4µM* | 28.3% | 23.1µM*
Cc1ccc(S(=O)(=O)NCC(c2cccnc2)N2CCN(Cc3ccccc3)CC2)cc1 (centres undefined) | 3.6% | 1.0% | -9.6 | -27.4% | 3.0% | -25.4%
COc1ccccc1N1CCN(C2CCCN(C(=O)CC(F)(F)F)C2)CC1 (centres undefined) | u | 1.8% | 13.8 | 9.4% | 1.5% | -2.6%
COc1cc(/C=N/NC(=O)COc2ccc(C)cc2)ccc1OC(=O)c1cccs1 | -1.3% | -3.9% | -24.2 | 25.9µM* | 0.3% | u
Cc1onc(-c2ccccc2)c1C(=O)OCC(=O)Nc1ccc2c(c1)OCO2 | -6.7% | -1.8% | 1.9 | -29.2% | -0.6% | -23.2%
COc1ccc(C(=O)Nc2nnc(SCc3cc(=O)n4cc(Cl)ccc4n3)s2)cc1 | x | x | x | -7.1% | x | -10.2%
CCc1c(C)[nH]c2ccccc2c1=O | -1.9% | -0.2% | 0.0 | 20.6µM* | -3.2% | u
